Laboratory results: PubChem BioAssay AID1159580 (chemical genetic matrix, 2015)
Several values for one entry are separate records, joined by “and”; a condition that tells them apart may be missing. Equal values may be shown once. Out of some 5,500 compounds screened, about 2,000 (36%) were called active. Inconclusive results (about 18%) are left out. Cut-off read from the data, not from the text of the source: active = normalized growth mostly below about 0.91 (no sharp cut-off); inconclusive = no clear call, values can overlap the other calls; inactive = mostly above about 0.92. Some of the results follow.

Experiment: chemical genetic growth profiling, strain panel (AID 1159580);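 note: tested at 20 µM; growth read once vehicle control cultures reached saturation at 30 °C; 1 = growth at the plate median or of vehicle wells; lower values mean less growth of the strain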
Details: S. cerevisiae deletion strains, growth OD

Measured: normalized growth

CC(C)NCC(O)COc1cccc2ccccc12 (stereo unspecified)
inactive: locus YAL013W, strain DEP1, active compounds read low 1.01 | locus YAL021C, strain ccr4, active compounds read low 0.971 | locus YAL026C, strain drs2, active compounds read low 1.03 | locus YAL030W, strain snc1, active compounds read low 1.02 | locus YAL040C, strain CLN3, active compounds read low 1.01 and 0.981 | locus YBL061C, strain skt5, active compounds read low 1.01 | locus YBR009C, strain hhf1, active compounds read low 1 | locus YBR023C, strain chs3, active compounds read low 1.01 | locus YBR171W, strain sec66, active compounds read low 1.01 | locus YBR231C, strain swc5, active compounds read low 1.02 | locus YBR279W, strain paf1, active compounds read low 1.01 | locus YCL011C, strain gbp2, active compounds read low 1.01 | locus YCL016C, strain dcc1, active compounds read low 0.995 | locus YCL061C, strain MRC1 (second series), active compounds read low 1 and 1.02 | locus YCL061C, strain MRC1, active compounds read low 1.02 | locus YCL069W, strain vba3, active compounds read low 1.01 | locus YCR088W, strain abp1, active compounds read low 1.01 | locus YDL005C, strain med2, active compounds read low 1.01 | locus YDL040C, strain nat1, active compounds read low 1.01 | locus YDR001C, strain nth1, active compounds read low 1.02 | locus YDR069C, strain doa4, active compounds read low 1.01 | locus YDR137W, strain rgp1, active compounds read low 1.02 | locus YDR150W, strain NUM1, active compounds read low 1 | locus YDR159W, strain sac3, active compounds read low 0.992 | locus YDR195W, strain ref2 1.02 | locus YDR297W, strain sur2, active compounds read low 1.01 | locus YDR334W, strain swr1, active compounds read low 1.04 | locus YDR335W, strain msn5, active compounds read low 1.01 | locus YDR363W, strain ESC2, active compounds read low 1.01 and 0.959 | locus YDR392W, strain spt3, active compounds read low 1.02 | locus YEL003W, strain gim4, active compounds read low 1.03 | locus YEL037C, strain rad23, active compounds read low 1.01 | locus YEL061C, strain CIN8 (second series), active compounds read low 1.02 | locus YER002W, strain NOP16, active compounds read low 0.992 and 1.01 | locus YER015W, strain faa2, active compounds read low 1.01 | locus YER016W, strain bim1, active compounds read low 1.01 | locus YER111C, strain swi4, active compounds read low 1.03 | locus YER155C, strain BEM2 (second series), active compounds read low 1.05 | locus YFR010W, strain ubp6, active compounds read low 1.02 | locus YGL167C, strain pmr1, active compounds read low 1.02 | locus YGL173C, strain kem1, active compounds read low 1.01 | locus YGL227W, strain vid30, active compounds read low 1 | locus YGL240W, strain doc1, active compounds read low 1.02 | locus YGL253W, strain hxk2, active compounds read low 1.02 | locus YGR078C, strain PAC10, active compounds read low 1.02 and 1.01 | locus YGR229C, strain SMI1, active compounds read low 1.08 | locus YHR013C, strain ard1, active compounds read low 0.965 | locus YHR027C, strain rpn1, active compounds read low 1.01 | locus YHR030C, strain SLT2, active compounds read low 1.01 | locus YHR079C, strain IRE1, active compounds read low 1.02 | locus YHR142W, strain chs7, active compounds read low 1.05 | locus YJL092W, strain hpr5, active compounds read low 1.01 | locus YJL095W, strain BCK1 (second series), active compounds read low 1 | locus YJL095W, strain BCK1, active compounds read low 0.967 | locus YJL115W, strain asf1, active compounds read low 1.01 | locus YJL129C, strain trk1, active compounds read low 1.01 | locus YJL154C, strain vps35, active compounds read low 1.01 | locus YJL164C, strain tpk1, active compounds read low 0.997 | locus YJL166W, strain qcr8, active compounds read low 1.01 | locus YJR066W, strain TOR1, active compounds read low 0.996 | locus YJR075W, strain HOC1, active compounds read low 1.01 and 1 | locus YKL160W, strain elf1, active compounds read low 1.01 | locus YKR026C, strain gcn3, active compounds read low 1.01 | locus YKR091W, strain srl3, active compounds read low 1.02 | locus YLL001W, strain dnm1, active compounds read low 1.02 | locus YLL026W, active compounds read low 1.01 | locus YLL041C, strain sdh2, active compounds read low 1.01 | locus YLR027C, strain aat2, active compounds read low 1.01 | locus YLR113W, strain HOG1, active compounds read low 0.976 | locus YLR221C, strain rsa3, active compounds read low 0.972 | locus YLR258W, strain gsy2, active compounds read low 1 | locus YLR262C, strain YPT6 (second series), active compounds read low 1 | locus YLR320W, strain mms22, active compounds read low 0.997 | locus YLR342W, strain FKS1, active compounds read low 1.01 | locus YLR357W, strain rsc2, active compounds read low 1.07 | locus YLR370C, strain arc18, active compounds read low 1.01 | locus YLR384C, strain iki3, active compounds read low 1.01 | locus YML120C, strain ndi1, active compounds read low 1.01 | locus YMR058W, strain fet3, active compounds read low 1.02 | locus YMR125W, strain sto1, active compounds read low 1.07 | locus YMR129W, active compounds read low 1.01 | locus YMR205C, strain PFK2, active compounds read low 1.02 | locus YMR231W, strain pep5, active compounds read low 1.01 | locus YMR263W, strain SAP30, active compounds read low 1 | locus YMR307W, strain GAS1, active compounds read low 1.01 | locus YNL071W, strain lat1, active compounds read low 1.01 | locus YNL128W, strain TEP1, active compounds read low 0.995 | locus YNL175C, strain NOP13, active compounds read low 1.02 and 1.01 | locus YNL183C, strain NPR1, active compounds read low 1.01 | locus YNL197C, strain WHI3, active compounds read low 1 and 1.01 | locus YNL209W, strain ssb2, active compounds read low 1 | locus YNL224C, strain SQS1, active compounds read low 1.01 and 1.02 | locus YNL248C, strain rpa49, active compounds read low 1.04 | locus YNL322C, strain KRE1 (second series), active compounds read low 1 | locus YNL322C, strain KRE1, active compounds read low 1.01 | locus YNR049C, strain mso1, active compounds read low 1.01 | locus YOR001W, strain rrp6, active compounds read low 1.02 | locus YOR070C, strain gyp1, active compounds read low 1.01 | locus YOR080W, strain dia2, active compounds read low 1.02 | locus YOR083W, strain WHI5 (second series), active compounds read low 1.02 and 0.993 | locus YOR083W, strain WHI5, active compounds read low 1.01 | locus YOR106W, strain vam3, active compounds read low 1.03 | locus YOR231W, strain MKK1, active compounds read low 1.01 | locus YOR265W, strain rbl2, active compounds read low 1.02 | locus YOR270C, strain vph1, active compounds read low 1.06 | locus YOR290C, strain snf2, active compounds read low 1.01 | locus YPL051W, strain arl3, active compounds read low 1 | locus YPL078C, strain atp4, active compounds read low 1.06 | locus YPL106C, strain sse1, active compounds read low 0.985 | locus YPL240C, strain hsp82, active compounds read low 0.993 | locus YPL256C, strain CLN2, active compounds read low 1.02
